# Source: PubChem BioAssay (NCATS)
# Results filed as inconclusive are left out. Unmarked numbers belong to inactive results. The source made the active and inactive calls. The call rests on the fitted dose curve; in most records, active means well fitted cell-killing curve with a large enough effect; inconclusive means small, poorly fitted or top-dose-only effect, or effect the other way; inactive means flat fitted curve, though single readings scatter.
# Test system: CAOV3
# Test: Primary qHTS to identify gynecologic anti-cancer compounds using libraries of approved drugs and bioactive compounds (AID 1345084); further: nearly all actives have a fitted effect of over 55% in size
# Conditions: Gynecologic cancer cell panel viability, ATPlite luminescence, 48 h; series mostly up to 57.5 µM; activity change, negative = cytotoxicity: at the top concentration
# Description: National Center for Advancing Translational Sciences [NCATS] Assay Overview: Chemotherapeutic drug responses vary from cancer to cancer and from patient to patient. These variations could be caused by a number of factors including patient genomic background, tumor mutations, tumor heterogeneity, and aspects of drug treatment. Chemotherapeutic drug resistance is also a common issue and can lead to ineffective treatment and patient death. Here we have profiled the cell killing effects of thousands of compounds to characterize the responses in three gynecological cancers, identify cancer-selective compounds, and understand the diversity of responses to these compounds from pan-cancer suppressors to single cell line selective compounds. In this assay, we screened a 7,914 compound drug library that included approved drug and bioactive compounds in six ovarian, three cervical, and […] placental cancer cell lines using the ATPlite assay for cell viability. […] The cervical cancer cell lines included HeLa, Ca Ski, and C-33 A. The placental cancer cell lines included JEG-3. HEK 293T cells were used as the control cell line to determine the selectivity index. ATPlite is a luminescence based assay reliant on the conversion of a luciferase substrate to light in the presence of ATP. As a cytotoxic compound will suppress growth and decrease the number of cells, the concentration of ATP will decrease, and less light signal will be detected in the well.
# Assay Protocol Summary: 1,000 cells in 4 uL of media were dispensed into white, solid bottom 1536-well plates using a Multidrop Combi (Thermo Scientific). The Assay plates were incubated for 16 hours at 37 C with 5% CO2 in assay plates, followed by the addition of 23 nL of DMSO or drug dissolved in DMSO. Each compound was assayed in five concentrations (0.092, 0.46, 2.3, 11.5, and 57.5 uM), using the automated Wako 1536 Pin Tool workstation and incubated at 37 C with 5% CO2 48 hours. 4 uL of ATPlite, the ATP monitoring reagent, was then added to the each well of the assay plates using the Multidrop Combi reagent dispenser followed by incubation for 15 minutes at room temperature. The resulting luminescence was measured using the ViewLux plate reader.
# On the % scale 0 is the no-effect control and ±100 the full control effect; potency means the concentration at half of the fitted maximal effect.
SMILES,"activity change, negative = cytotoxicity",Potency
COc1cc(OC)cc(OC)c1,-4.6%,
CCC(=O)c1c(O)cc(O)cc1O,8.72%,
CO/N=C1\CN(c2nc3c(cc2F)c(=O)c(C(=O)O)cn3C2CC2)CC1CN (stereo not given),22.4%,
NC[C@H]1O[C@H](O[C@H]2[C@H](O)[C@@H](O[C@H]3O[C@H](CO)[C@@H](O)[C@H](N)[C@H]3O)[C@H](N)C[C@@H]2N)[C@H](N)[C@@H](O)[C@@H]1O,2.04% [at 25.3 µM],
O=C(Nc1ccc(Oc2ccc(Cl)cc2)c(Cl)c1)c1cc(I)cc(I)c1O,-6.28%,
O=C1OC(c2ccc(O)cc2)(c2ccc(O)cc2)c2ccccc21,16.7%,
COc1cc(C(=S)N2CCOCC2)cc(OC)c1OC,-0.0419%,
CC(O)(P(=O)(O)O)P(=O)(O)O,-0.797%,
CCC(C(=O)OCCN(CC)CC)c1ccccc1 (stereo not given),-4.59%,
O=C(O)CCCCC(=O)O,11%,
Oc1c(I)cc(I)c2cccnc12,-9.71%,
CN1CCN(C(c2ccccc2)c2ccccc2)CC1,,inactive
CC1=C(C(=O)O)N2C(=O)[C@@H](NC(=O)[C@H](N)c3ccc(O)cc3)[C@H]2SC1,-3.03%,
O=S1(=O)c2cccc3cccc(c23)N1CCCN1CCN(c2ccc(F)cc2)CC1,-10.6%,
Cc1c(C(C)C)c(=O)n(-c2ccccc2)n1C,1.58%,
CCCN1CCCC[C@H]1C(=O)Nc1c(C)cccc1C,3.72%,
CC(Cc1cccc(C(F)(F)F)c1)NCCOC(=O)c1ccccc1 (stereo not given),-7.71%,
CC(=O)Nc1c(I)cc(I)c(C(=O)O)c1I,-12.4%,
C#C[C@]1(OC(C)=O)CC[C@H]2[C@@H]3CCC4=C[C@@H](OC(C)=O)CC[C@@H]4[C@H]3CC[C@@]21C,,inactive
CC(Cc1ccccc1)(NC(=O)CN)c1ccccc1 (stereo not given),0.4%,

SMILES,"activity change, negative = cytotoxicity",Potency
Oc1ccc(Cl)cc1Sc1cc(Cl)ccc1O,2.27%,
c1ccc(CNCCNCc2ccccc2)cc1,6.98%,
Cc1onc(-c2c(Cl)cccc2Cl)c1C(=O)N[C@@H]1C(=O)N2[C@@H]1SC(C)(C)[C@@H]2C(=O)O,,inactive
CN1CCC[C@@H]1c1cccnc1,-1.21%,
CCCCCCCCCCOCC(O)CN (stereo not given),,31.6 µM (active)
CCCCS(=O)(=O)N[C@@H](Cc1ccc(OCCCCC2CCNCC2)cc1)C(=O)O,,inactive
CCOc1ccc2nc3cc(N)ccc3c(N)c2c1,,12.6 µM (active)
CCCCCCCCCCCCCCCC[N+](C)(C)CCN(Cc1ccc(OC)cc1)c1ncccn1,,17.8 µM (active)
CC[N+](CC)(CCNC(=O)C(=O)NCC[N+](CC)(CC)Cc1ccccc1Cl)Cc1ccccc1Cl,2.69%,
Cc1c(C(N)=O)cc([N+](=O)[O-])cc1[N+](=O)[O-],-3.42%,
COc1ccc(OC)c(C(O)CNC(=O)CN)c1 (stereo not given),-3.86%,
O=C(CCN1CCC(c2ccccc2)C1)c1ccc2c(c1)OCCO2 (stereo not given),-5.77%,
COC(=O)[C@@H]1CC2=CC(=O)CC[C@]2(C)[C@@]23O[C@@H]2C[C@@]2(C)[C@@H](CC[C@@]24CCC(=O)O4)[C@H]13,5.14%,
CC(=O)N/N=C/c1ccc([N+](=O)[O-])o1,-1.28%,
Cc1cc(O)c(C(C)C)cc1Cl,-2.55%,
CC1=C(C(=O)OC(C)C)C(c2cccc([N+](=O)[O-])c2)C(C(=O)OC2CN(C(c3ccccc3)c3ccccc3)C2)=C(N)N1 (stereo not given),11.7%,
CCCCCCC[N+](CC)(CC)CCCCc1ccc(Cl)cc1,,11.2 µM (active)
Oc1cc(O)c2c(c1)O[C@H](c1ccc(O)c(O)c1)[C@H](O)C2,-5.44%,
COc1cccc(OC)c1C(=O)N[C@@H]1C(=O)N2[C@@H]1SC(C)(C)[C@@H]2C(=O)O,,inactive
C[C@@H]1C[C@H]2[C@@H]3CCC4=CC(=O)C=C[C@]4(C)[C@@]3(F)[C@@H](O)C[C@]2(C)[C@H]1C(=O)CO,-3.38%,
